# According to PubChem BioAssay (NCATS):
# Records with an inconclusive call do not appear. Where a call stands in place of a potency, no number is given. Values without a mark were called inactive. Activity calls are given as the source filed them. The call rests on the fitted dose curve; in most records, active means well fitted curve in the direction sought with a large enough effect; inconclusive means small, poorly fitted or top-dose-only effect, or another doubt; inactive means no such curve, though single readings can be large; an effect the other way counts as inactive or inconclusive.
# Tests used:
# [1] = molecular target: Luciferin 4-monooxygenase (Photinus pyralis) (UniProt P08659); assay: Biochemical firefly luciferase enzyme assay for NPC (AID 624030);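 further: purified P. pyralis luciferase at 10 nM with luciferin and ATP substrate; nearly all actives have a fitted effect of over 70% in size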
# Summary of the method: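 Counter-screen for direct inhibition of the luciferase enzyme by approved-drug library compounds, run at 10 nM enzyme in 50 mM Tris acetate (final). Luminescence was read within 5 min of enzyme-buffer addition and normalized to PTC124 versus DMSO (0%).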
# [2] = qHTS profiling for inhibitors of Plasmodium falciparum proliferation (AID 504749); further: nearly all actives have a fitted effect of over 60% in size; further: potency means the concentration at half of the fitted maximal effect; settings: P. falciparum in erythrocytes, SYBR Green DNA, 72 h, at 28.7 µM (top of the series)
# Summary of the method: (§1)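 Fluorescence of SYBR Green-bound parasite DNA, read at 485/535 nm, served as the growth measure. Infected erythrocytes were cultured with compound 72 h; artemisinin (0.29 uM) and DMSO wells defined the normalization range.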
# [3] = tested on: C2A; assay: as above; settings: P. falciparum in erythrocytes, SYBR Green DNA, 72 h; series mostly up to 28.7 µM
# Summary of the method: as §1
# [4] = tested on: CP191; assay: as above; settings: P. falciparum in erythrocytes, SYBR Green DNA, 72 h; series mostly up to 28.7 µM
# Summary of the method: as §1
# [5] = tested on: CP192; assay: as above; settings: P. falciparum in erythrocytes, SYBR Green DNA, 72 h; series mostly up to 28.7 µM
# Summary of the method: as §1
# [6] = tested on: CP201; assay: as above; settings: P. falciparum in erythrocytes, SYBR Green DNA, 72 h; series mostly up to 28.7 µM
# Summary of the method: as §1
# [7] = tested on: CP215; assay: as above; settings: P. falciparum in erythrocytes, SYBR Green DNA, 72 h; series mostly up to 28.7 µM
# Summary of the method: as §1
# [8] = tested on: CP237; assay: as above; settings: P. falciparum in erythrocytes, SYBR Green DNA, 72 h; series mostly up to 28.7 µM
# Summary of the method: as §1
# [9] = tested on: CP268; assay: as above; settings: P. falciparum in erythrocytes, SYBR Green DNA, 72 h; series mostly up to 28.7 µM
# Summary of the method: as §1
# [10] = tested on: CP269; assay: as above; settings: P. falciparum in erythrocytes, SYBR Green DNA, 72 h; series mostly up to 28.7 µM
# Summary of the method: as §1
# [11] = tested on: CP286; assay: as above; settings: P. falciparum in erythrocytes, SYBR Green DNA, 72 h; series mostly up to 28.7 µM
# Summary of the method: as §1
# [12] = tested on: ECU; assay: as above; settings: P. falciparum in erythrocytes, SYBR Green DNA, 72 h; series mostly up to 28.7 µM
# Summary of the method: as §1
# [13] = tested on: FAB9; assay: as above; settings: P. falciparum in erythrocytes, SYBR Green DNA, 72 h; series mostly up to 28.7 µM
# Summary of the method: as §1
# [14] = tested on: JCK; assay: as above; settings: P. falciparum in erythrocytes, SYBR Green DNA, 72 h; series mostly up to 28.7 µM
# Summary of the method: as §1
# [15] = molecular target: ATP-dependent 6-phosphofructokinase (Trypanosoma brucei brucei) (UniProt O15648); assay: qHTS Assay to Find Inhibitors of T. brucei phosphofructokinase: hit validation (AID 492961);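 further: luminescence reports ADP formed as PFK phosphorylates fructose-6-phosphate with ATP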
# Summary of the method: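 PFK 1.25 nM, F6P 0.5 mM, ATP 0.1 mM, MgCl2 5 mM, 0.1 M TEA pH 8.0, Tween20 0.01%, BSA 0.1%; 45 min RT. ADP-Glo two-step detection, luminescence. qHTS titration; curve fitting with curve-class categorization.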
# [16] = tested on: ATS189; assay: qHTS profiling for inhibitors of Plasmodium falciparum proliferation (AID 504749); further: nearly all actives have a fitted effect of over 60% in size; further: potency means the concentration at half of the fitted maximal effect; settings: P. falciparum in erythrocytes, SYBR Green DNA, 72 h; series mostly up to 28.7 µM
# Summary of the method: as §1
# [17] = tested on: CP238; assay: as above; settings: P. falciparum in erythrocytes, SYBR Green DNA, 72 h; series mostly up to 28.7 µM
# Summary of the method: as §1
# [18] = tested on: CP325; assay: as above; settings: P. falciparum in erythrocytes, SYBR Green DNA, 72 h; series mostly up to 28.7 µM
# Summary of the method: as §1
# [19] = tested on: CP329; assay: as above; settings: P. falciparum in erythrocytes, SYBR Green DNA, 72 h; series mostly up to 28.7 µM
# Summary of the method: as §1
# [20] = tested on: PC49; assay: as above; settings: P. falciparum in erythrocytes, SYBR Green DNA, 72 h; series mostly up to 28.7 µM
# Summary of the method: as §1
# ATP-dependent 6-phosphofructokinase (Trypanosoma brucei brucei), sequence (O15648 whole entry, looked up): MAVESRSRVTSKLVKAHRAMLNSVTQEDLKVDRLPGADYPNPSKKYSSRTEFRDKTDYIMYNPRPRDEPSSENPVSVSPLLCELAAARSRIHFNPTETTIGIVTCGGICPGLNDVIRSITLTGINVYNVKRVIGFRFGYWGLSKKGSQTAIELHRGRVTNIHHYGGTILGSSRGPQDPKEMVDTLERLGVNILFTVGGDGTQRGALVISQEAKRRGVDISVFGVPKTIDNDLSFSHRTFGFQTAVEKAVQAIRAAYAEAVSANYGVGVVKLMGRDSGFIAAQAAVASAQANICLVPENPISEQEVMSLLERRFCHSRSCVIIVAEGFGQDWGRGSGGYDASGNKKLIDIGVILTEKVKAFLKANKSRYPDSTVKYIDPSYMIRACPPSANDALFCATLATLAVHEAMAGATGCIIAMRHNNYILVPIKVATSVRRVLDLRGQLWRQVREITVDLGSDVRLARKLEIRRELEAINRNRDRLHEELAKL
# Luciferin 4-monooxygenase (Photinus pyralis), sequence (P08659 whole entry, looked up): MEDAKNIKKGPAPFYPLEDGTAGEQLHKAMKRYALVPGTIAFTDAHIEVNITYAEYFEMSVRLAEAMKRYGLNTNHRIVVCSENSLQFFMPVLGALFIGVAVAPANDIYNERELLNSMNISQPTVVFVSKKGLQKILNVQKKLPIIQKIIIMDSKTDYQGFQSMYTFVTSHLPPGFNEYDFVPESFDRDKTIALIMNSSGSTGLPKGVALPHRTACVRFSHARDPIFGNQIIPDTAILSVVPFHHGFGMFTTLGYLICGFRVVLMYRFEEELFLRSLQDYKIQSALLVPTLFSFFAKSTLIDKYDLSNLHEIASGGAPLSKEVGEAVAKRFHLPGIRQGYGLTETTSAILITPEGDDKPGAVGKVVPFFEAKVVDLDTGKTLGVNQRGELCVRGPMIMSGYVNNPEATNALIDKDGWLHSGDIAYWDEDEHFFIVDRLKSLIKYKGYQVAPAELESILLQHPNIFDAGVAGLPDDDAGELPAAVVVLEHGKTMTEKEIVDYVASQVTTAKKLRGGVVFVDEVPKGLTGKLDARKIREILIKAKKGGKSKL
structure (smiles),measurement,setting,value
CCC(=O)OC1(c2ccccc2)CCN(C)CC1C (stereo not given),Potency,[1],inactive
same,"activity, negative = inhibition",[2]; parasite line A,-1.38%
same,"activity, negative = inhibition",[2]; parasite line B,2.19%
same,Potency,[3],inactive
same,Potency,[4],inactive
same,Potency,[5],inactive
same,Potency,[6],inactive
same,Potency,[7],inactive
same,Potency,[8],3.98 µM (active)
same,Potency,[9],inactive
same,Potency,[10],inactive
same,Potency,[11],12.6 µM (active)
same,Potency,[12],inactive
same,Potency,[13],inactive
same,Potency,[14],inactive
CC12CCC3C4CCC(=O)C(O)=C4CCC3C1CCC2OC(=O)CCC1CCCC1 (stereo not given),outcome,[15],inactive
same,Potency,[1],inactive
same,"activity, negative = inhibition",[2]; parasite line A,-6.44%
same,"activity, negative = inhibition",[2]; parasite line B,-4.5%
same,Potency,[16],inactive
same,Potency,[3],inactive
same,Potency,[4],inactive
same,Potency,[5],inactive
same,Potency,[6],inactive
same,Potency,[7],inactive
same,Potency,[8],inactive
same,Potency,[17],inactive
same,Potency,[9],inactive
same,Potency,[10],inactive
same,Potency,[11],inactive
same,Potency,[18],inactive
same,Potency,[19],inactive
same,Potency,[12],inactive
same,Potency,[13],inactive
same,Potency,[14],inactive
same,Potency,[20],inactive
CC1CC[C@@]2(NC1)OC1CC3C4CC[C@@H]5CC(O)CC[C@@]5(C)C4CC[C@]3(C)C1C2C (stereo not given in full),outcome,[15],inactive
same,Potency,[1],inactive
same,Potency,[16],inactive
same,Potency,[3],inactive
same,Potency,[4],inactive
same,Potency,[5],inactive
same,Potency,[6],inactive
same,Potency,[7],inactive
same,Potency,[8],inactive
same,Potency,[17],inactive
same,Potency,[9],inactive
same,Potency,[10],inactive
same,Potency,[11],inactive
same,Potency,[18],inactive
same,Potency,[19],inactive
same,Potency,[12],12.6 µM (active)
same,Potency,[13],inactive
same,Potency,[14],inactive
same,Potency,[20],inactive
COC(=O)C1C(OC(=O)c2ccccc2)CC2CCC1N2C (stereo not given),Potency,[1],inactive
same,"activity, negative = inhibition",[2]; parasite line A,9.75%
same,"activity, negative = inhibition",[2]; parasite line B,-3.4%
same,Potency,[16],inactive
same,Potency,[3],inactive
same,Potency,[4],inactive
same,Potency,[5],inactive
same,Potency,[6],inactive
same,Potency,[7],inactive
same,Potency,[8],inactive
same,Potency,[17],inactive
same,Potency,[9],inactive
same,Potency,[10],inactive
same,Potency,[11],inactive
same,Potency,[18],inactive
same,Potency,[19],inactive
same,Potency,[12],inactive
same,Potency,[13],inactive
same,Potency,[14],inactive
same,Potency,[20],inactive
CC(=O)Oc1ccc2c3c1OC1[C@@H](OC(C)=O)C=C[C@H]4[C@H](C2)N(C)CC[C@]314 (stereo not given in full),outcome,[15],inactive
same,Potency,[1],inactive
same,"activity, negative = inhibition",[2]; parasite line A,15.5%
same,"activity, negative = inhibition",[2]; parasite line B,9.45%
same,Potency,[16],inactive
same,Potency,[3],inactive
same,Potency,[4],inactive
same,Potency,[5],inactive
same,Potency,[6],inactive
same,Potency,[7],inactive
same,Potency,[8],inactive
same,Potency,[17],inactive
same,Potency,[9],inactive
same,Potency,[10],inactive
same,Potency,[11],inactive
same,Potency,[18],inactive
same,Potency,[19],inactive
same,Potency,[12],inactive
same,Potency,[13],inactive
same,Potency,[14],inactive
same,Potency,[20],inactive
CC(=O)[C@H]1CC[C@H]2C3CC[C@H]4C[C@H](O)CC[C@]4(C)C3CC[C@]12C (stereo not given in full),outcome,[15],inactive
same,Potency,[1],inactive
same,"activity, negative = inhibition",[2]; parasite line A,-11.3%
same,"activity, negative = inhibition",[2]; parasite line B,2.02%
same,Potency,[16],inactive
same,Potency,[3],inactive
same,Potency,[4],inactive
same,Potency,[5],inactive
same,Potency,[6],inactive
same,Potency,[7],inactive
same,Potency,[8],inactive
same,Potency,[17],inactive
same,Potency,[9],inactive
same,Potency,[10],inactive
same,Potency,[11],inactive
same,Potency,[18],inactive
same,Potency,[19],inactive
same,Potency,[12],inactive
same,Potency,[13],inactive
same,Potency,[14],inactive
same,Potency,[20],inactive
C#C[C@]1(O)CC[C@H]2[C@@H]3CCC4=CC(=O)CCC4(C)[C@H]3CCC21C (stereo not given in full),outcome,[15],inactive
same,Potency,[1],inactive
same,"activity, negative = inhibition",[2]; parasite line A,-6.98%
same,"activity, negative = inhibition",[2]; parasite line B,2.88%
same,Potency,[16],inactive
same,Potency,[3],inactive
same,Potency,[4],inactive
same,Potency,[5],inactive
same,Potency,[6],inactive
same,Potency,[7],inactive
same,Potency,[8],inactive
same,Potency,[17],inactive
same,Potency,[9],inactive
same,Potency,[10],inactive
same,Potency,[11],inactive
same,Potency,[18],inactive
same,Potency,[19],inactive
same,Potency,[12],inactive
same,Potency,[13],inactive
same,Potency,[14],inactive
same,Potency,[20],inactive
CCN(CC)C(=O)N[C@@H]1C=C2c3cccc4[nH]cc(c34)C[C@H]2N(C)C1,outcome,[15],inactive
same,Potency,[1],inactive
same,"activity, negative = inhibition",[2]; parasite line A,-22.6%
same,Potency,[5],inactive
same,Potency,[6],inactive
same,Potency,[7],inactive
same,Potency,[18],inactive
same,Potency,[13],inactive
same,Potency,[20],inactive
CN(C)C1C(=O)C(C(N)=O)C(=O)C2(O)C(=O)C3C(=O)c4c(O)cccc4C(C)(O)C3C(O)C12 (stereo not given),outcome,[15],inactive
same,Potency,[1],inactive
same,Potency,[16],inactive
same,Potency,[3],inactive
same,Potency,[4],inactive
same,Potency,[5],inactive
same,Potency,[6],inactive
same,Potency,[7],inactive
same,Potency,[17],inactive
same,Potency,[19],inactive
same,Potency,[12],inactive
same,Potency,[13],inactive
same,Potency,[14],inactive
same,Potency,[20],inactive
CC(=O)O[C@H]1C[C@H](O[C@H]2[C@@H](O)CC(O[C@H]3[C@@H](O)C[C@H](O[C@H]4CC[C@@]5(C)[C@H](CC[C@@H]6[C@@H]5CC[C@]5(C)[C@@H](C7=CC(=O)OC7)CC[C@]65O)C4)O[C@@H]3C)O[C@@H]2C)O[C@H](C)[C@H]1O[C@@H]1O[C@H](CO)[C@@H](O)[C@H](O)[C@H]1O (stereo not given in full),outcome,[15],inactive
same,Potency,[1],inactive
same,"activity, negative = inhibition",[2]; parasite line A,9.47%
same,"activity, negative = inhibition",[2]; parasite line B,16.3%
same,Potency,[16],inactive
same,Potency,[3],inactive
same,Potency,[5],inactive
same,Potency,[6],inactive
same,Potency,[7],inactive
same,Potency,[17],inactive
same,Potency,[9],inactive
same,Potency,[10],inactive
same,Potency,[11],inactive
same,Potency,[18],inactive
same,Potency,[19],inactive
same,Potency,[12],inactive
same,Potency,[13],inactive
same,Potency,[14],inactive
same,Potency,[20],inactive
